Results: PubChem BioAssay AID1159580 (chemical genetic matrix, 2015)
About 2,000 (36%) of roughly 5,500 compounds were called active. Roughly 18% stayed inconclusive and do not appear here. Rule as the data show it: active = normalized growth mostly below about 0.91 (no sharp cut-off); inconclusive = no clear call, values can overlap the other calls; inactive = mostly above about 0.92. Some of the results follow.

Experiment: chemical genetic growth profiling, strain panel (AID 1159580);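 also: tested at 20 µM; growth read once vehicle control cultures reached saturation at 30 °C; 1 = growth at the plate median or of vehicle wells; lower values mean less growth of the strain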
Details: S. cerevisiae deletion strains, growth OD

Measured: normalized growth

O=C(O)CC[C@@H](NC(=O)c1ccccc1C(=O)O)C(=O)O
inactive: locus YAL013W, strain DEP1, active compounds read low 1.02 | locus YAL040C, strain CLN3, active compounds read low 0.995 | locus YCL061C, strain MRC1 (second series), active compounds read low 1.01 | locus YDR363W, strain ESC2, active compounds read low 1.01 | locus YER002W, strain NOP16, active compounds read low 1.03 | locus YGR229C, strain SMI1, active compounds read low 1.03 | locus YJR075W, strain HOC1, active compounds read low 1.01 | locus YMR307W, strain GAS1, active compounds read low 1 | locus YNL175C, strain NOP13, active compounds read low 1 | locus YNL197C, strain WHI3, active compounds read low 1.01 | locus YNL224C, strain SQS1, active compounds read low 1.01 | locus YNL322C, strain KRE1, active compounds read low 1 | locus YOR083W, strain WHI5 (second series), active compounds read low 1.02 | locus YPL241C, strain CIN2, active compounds read low 1.01
